Results as given in PubChem BioAssay (NCI).
The panel holds about 83,000 compounds, 20% with a hit somewhere; the sample as a whole holds those more often.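 Treatment: one concentration, 48 hours, 96-well format. Scoring: percent growth, with anything below 10 considered active.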 A number with no mark means an inactive call. Calls of active or inactive are those of the source.

What was measured:
Experiment in all cases: NCI-60 one-dose screen, 48 h (100 = growth as untreated, 0 = no growth, -100 = all killed)
Details in all cases: 10 µM
HCT-15 colon = system: HCT-15 colon
HT29 colon = system: HT29 colon
SNB-75 CNS = system: SNB-75 CNS
SNB-19 CNS = system: SNB-19 CNS
U251 CNS = system: U251 CNS
PC-3 prostate = system: PC-3 prostate
SK-MEL-5 melanoma = system: SK-MEL-5 melanoma
UACC-62 melanoma = system: UACC-62 melanoma
LOX IMVI melanoma = system: LOX IMVI melanoma
SK-MEL-28 melanoma = system: SK-MEL-28 melanoma

| Structure (SMILES) | growth (HCT-15 colon) | growth (HT29 colon) | growth (SNB-75 CNS) | growth (SNB-19 CNS) | growth (U251 CNS) | growth (PC-3 prostate) | growth (SK-MEL-5 melanoma) | growth (UACC-62 melanoma) | growth (LOX IMVI melanoma) | growth (SK-MEL-28 melanoma) |
| --- | --- | --- | --- | --- | --- | --- | --- | --- | --- | --- |
| N#Cc1ccc(-c2nn(-c3ccc(C(=O)O)cc3)cc2CNc2cc(Cl)cc(Cl)c2)cc1 | 25.6% | 39.7% | 78.5% | 55.8% | 32.8% | 33.6% | 23.9% | 28.5% | 7.12% (active) | 18.1% |
| COc1cnc2c(c1)C(=O)c1c-2n(CCCNC(C)C)c(=O)c2cc(OC)c(OC)cc12 | 34.6% | 10.5% | 70.7% | 25.2% | 30.4% | 48.7% | 47.7% | 18.7% | -88.2% (active) | 94% |
| CC(=O)Nc1ccc(-n2cnc3cc(-c4ccc(O)cc4)ccc32)cc1C | 49.2% | 61.6% | 58.4% | 58.4% | 47.7% | 58.5% | 46.4% | 42.9% | 53.3% | 51.8% |
| CCOC(=O)c1sc(N/N=C(\C)c2ccc3c(c2)Nc2ccccc2S3)nc1C | 5.74% (active) | 30% | 97.7% | 49.7% | 27.3% | 21.9% | 20.8% | 32.4% | -58.4% (active) | 39.1% |
| Cc1ccc(CSc2nc(-c3ccc(F)cc3)c(C#N)c(=O)[nH]2)cc1 | 84.2% | 89.3% | 115% | 109% | 96.6% | 95.5% | 94.5% | 93.8% | 95.6% | 111% |
| CN(C)c1ccc(/C=C/c2nc3ccccc3c(=O)n2CC(=O)Nc2ccccc2)cc1 | 52.4% | 63.6% | 62.6% | 62.9% | 16.5% | 67.5% | 62% | 43.7% | 1.57% (active) | 35.6% |
| CNC(=O)c1cc(-c2ccc(NC(=O)Nc3ccc(C)cc3)cc2)nc2cccnc12 | 93.6% | 99.2% | 107% | 91.7% | 101% | 87.1% | 95.4% | 83.8% | 101% | 118% |
| O=C(NO)c1ccc(Cn2ccc3c(Nc4ccccc4)ncnc32)cc1 | -55.5% (active) | 8.25% (active) | 44.3% | -30.4% (active) | -38.9% (active) | 15% | -67.2% (active) | -49.3% (active) | -91.9% (active) | 5.83% (active) |
| Nc1nc(-c2ccccc2)cc(-c2cc3ccccc3nc2Cl)n1 | 55.9% | 102% | 71.4% | 73.4% | 63.4% | 76.9% | 92.9% | 83.3% | 45% | 103% |
| CCCS(=O)(=O)c1oc(-c2ccc(F)cc2)nc1S(=O)(=O)c1ccc(F)cc1 | -81.3% (active) | -69.6% (active) | 53.4% | 82.6% | 31.7% | 80.7% | 41.8% | 22% | -100% (active) | -98.7% (active) |
| C=CC(=O)Nc1nc(-c2cccc(NS(=O)(=O)c3cccc4c(N(C)C)cccc34)c2)cs1 | -76.8% (active) | -56.3% (active) | 5.83% (active) | 15.6% | -59% (active) | -26% (active) | -87.7% (active) | -86.8% (active) | -95.2% (active) | -93.6% (active) |
| CCOC(=O)C1=C(N)N(c2ccccc2)C2=C(C(=O)CC(C)(C)C2)C1c1ccccc1OC (stereo not given) | 96.3% | 103% | 94% | 92.2% | 111% | 89.2% | 97.2% | 80.4% | 101% | 110% |
| O=C(c1ccc(O)cc1)C1[C@H](c2ccccc2Br)[C@@H](c2ccccc2)NC12C(=O)Nc1ccc(Br)cc12 (stereo not given in full) | 36.8% | 26.8% | 31.5% | 53.4% | 26.5% | 23.3% | 56.9% | 42.3% | 15.8% | 77.7% |
| c1ccc(C(=C(c2ccc(OCCN3CCCCC3)cc2)c2ccc(OCCN3CCCCC3)cc2)C2CCCC2)cc1 | 34.6% | -96.2% (active) | -24.5% (active) | -96.8% (active) | -96.4% (active) | -37.1% (active) | -100% (active) | -97.1% (active) | -100% (active) | -75.6% (active) |
| CC1CC(c2ccc(N(C)C)cc2)=NN1c1nc(O)c(C2=c3cc(Br)ccc3=NC2=O)s1 (stereo not given) | 50.5% | 83.5% | 89.9% | 94.7% | 69.9% | 53.2% | 73.5% | 98.5% | -46.1% (active) | 110% |
| Cc1ccc(C(C)C)cc1NC(=O)c1ccccc1N(C)C | 76.6% | 74.6% | 112% | 93% | 87.6% | 73.7% | 86.8% | 63.1% | 86.8% | 92.9% |
| CN1C(=O)N(C)C2SC(N/N=C/C=C/c3ccccc3)=NC21 (stereo not given) | 37.2% | 73.2% | 89.7% | 72.5% | 79.2% | 75.5% | 57.9% | 41.7% | 68.1% | 69.5% |
| O=C(COc1ccc(NC(=O)Nc2ccc(Cl)cc2)cc1)N=Nc1c(O)[nH]c2ccc([N+](=O)[O-])cc12 | 94.1% | 34.8% | 29.9% | 19.1% | -67.6% (active) | 46.8% | 63.1% | 11.3% | 13.9% | -4.38% (active) |
| Cc1ccc(C(=O)NCCCNc2nc(Nc3ccc(N4CCN(C)CC4)cc3)nc3ccsc23)cc1 | 2.1% (active) | 8.64% (active) | 71.9% | 71.6% | 18.5% | 37.9% | -15.2% (active) | 24.1% | -22.6% (active) | -70.3% (active) |
| COc1ccc(-c2ccc(SCC(=O)Nc3ccc(C#N)cc3)nn2)cc1 | 97.3% | 130% | 93.7% | 64.9% | 70.7% | 85% | 94.4% | 72.3% | 84.7% | 97.7% |
| O=c1c2ccccc2nc(COc2ccccc2)n1/N=C/c1ccc(F)cc1 | 76.5% | 61.4% | 105% | 87.7% | 101% | 76.2% | 68.5% | 62.9% | 94.9% | 96% |
| O=C(CNc1nc(-c2ccccc2)cs1)Nc1ccc(Cl)cc1[N+](=O)[O-] | -78.5% (active) | -14.8% (active) | -19.2% (active) | 5.15% (active) | -52.1% (active) | 10.5% | -100% (active) | -70.5% (active) | -97.2% (active) | -69.4% (active) |
| COc1ccc(-c2nc(Nc3ccccc3S(N)(=O)=O)c3ccccc3n2)cc1 | 28.1% | 8.94% (active) | 109% | 57.7% | 3.82% (active) | 55.6% | 61.3% | 56.5% | -79.9% (active) | 76.7% |
| CCOP(=O)(OCC)O[C@H]1CC[C@]2(C)[C@H]3CC[C@@H]4[C@@H]([C@](C)(O)CCC=C(C)C)CC[C@@]4(C)[C@]3(C)CC[C@H]2C1(C)C | 10.7% | -50.2% (active) | 51.4% | 45.4% | 12.8% | 19.8% | -84.2% (active) | 43.5% | -100% (active) | 48.8% |
| O/N=C(\CSc1nnc(-c2c[nH]c3ccccc23)n1-c1ccccc1)c1ccc(Br)cc1 | -92.8% (active) | -76.9% (active) | -19.9% (active) | -9.28% (active) | 9.73% (active) | -64.4% (active) | -24.5% (active) | -90.5% (active) | -87.4% (active) | -26.3% (active) |
| Cc1noc2c(Cc3ccccc3)nn(CC(=O)N/N=C/c3ccc(F)cc3)c(=O)c12 | 94.1% | 94.8% | 9.02% (active) | 32.4% | 42.8% | 65.6% | 76% | 94% | 36.3% | 90.4% |
